Where “and” joins values, the source holds several entries; their conditions need not be identical. Equal entries are not always repeated. Results filed as inconclusive are left out. The source holds several records for some structures; these can differ, active in one and inactive in another. Calls of active or inactive are those of the source. The call rests on the fitted dose curve; in most records, active means well fitted cell-killing curve with a large enough effect; inconclusive means small, poorly fitted or top-dose-only effect, or effect the other way; inactive means no such curve, though single readings can be large or run the other way.
Assay: Viability qHTS for spleen associated tyrosine kinase inhibitor (SYKi) drug resistant MV4-11 cells (AID 1963824); further: nearly all actives have a fitted effect of over 35% in size
Conditions: SYKi-resistant MV4-11 viability, CellTiter-Glo, 72 h; series mostly up to 45 µM; viability, % of control: at the top concentration
Text: Department of Medicine, Hematology/Oncology
University Hospital Frankfurt, Germany.
Trials have shown promising clinical activity of the selective SYK inhibitor entospletinib in patients with high expressing HOXA9/MEIS1 acute leukemias. As the development of resistance mechanisms is a common problem in the use of targeted drugs, we performed a chemical library screen to identify drug sensitivities in SYK inhibitor resistant AML cells. […] Glucocorticoids are potent immunosuppressants which work in part by inhibiting the transcription of cytokine genes.
Described herein is a viability screen to look for activity in the SYK inhibitor drug resistant cell line against four NCATS compound libraries (MIPE 5.0, NPC, NPACT, and Kinase) totaling 11372 compounds. Active hits were reacquired for confirmation and further secondary assay testing.
SEQUENCE No. (e.g., 1, 2, 3, etc.); […] (e.g., Cells, Incubation, Reagent, etc.); VALUE; DESCRIPTION.
1; Media; 2uL; white, solid-bottom Corning assay plate.
2; Compounds; 23nL; Echo acoustic dispenser.
3; Cell; 5uL; 500 cells per well.
4: Incubation; 72hr; 37 C, 5% CO2, 95% humidity.
5; Reagent; 3uL; CellTiter-Glo reagent (Promega).
6; Incubation; 10min; room temperature.
7; Detection; Luminescence; ViewLux plate reader (PerkinElmer).
NOTES (numbers refer to Sequence numbers above
1. Quantitative high-throughput screening (qHTS) of small molecule compounds was conducted on drug resistant SYKi MV4-11 cell line.
2. Twenty-three nanoliter of small molecule compounds were added to each assay plates using the Echo acoustic dispenser (Beckman Coulter).
3. Cells were seeded into the assay plates at a final density of 500 cells in 5uL of media per well using the Multidrop Combi dispenser.
4. Plates were covered with stainless steel gasketed lids and incubated for 72 hours at standard cell culture conditions.
5. Viability was assessed by adding 3uL of CellTiter-Glo detection reagent (Promega).
6. Plates were covered with gasket lids and incubated for 10 minutes at room temperature.
7. Luminescence was measured on a ViewLux plate reader (PerkinElmer).
Potency means the concentration at half of the fitted maximal effect.

Compound	viability, % of control	Potency
C/C=C(\C)C(=O)OC1C(C)C2(O)C3C=C(C)C(=O)C3CC(CO)=CC2C2C(C)(C)C12OC(C)=O (stereo not given)	12.6% [at 17.3 µM] (inactive)	
COc1ccc(/C=C/C(=O)O[C@@H]2[C@@H](O[C@@H]3O[C@H](CO)[C@@H](O)[C@H](O)[C@H]3O)[C@@H](O)[C@H](O[C@H]3C4C=CO[C@@H](O[C@@H]5O[C@H](CO)[C@@H](O)[C@H](O)[C@H]5O)C4[C@@]4(CO)O[C@@H]34)O[C@H]2C)cc1 (stereo not given in full)	104% [at 9.25 µM] (inactive)	
CCC1(O)CC2c3cc(OC)c(OC)cc3CCN2CC1CC(C)C (stereo not given)	106% (inactive)	
C=CC1(C)C=C2C(=O)CC3C(C)(C)CCCC3(C(=O)O)C2(O)CC1 (stereo not given)	66.7% (inactive)	
CC(=O)O[C@]1(C(C)=O)CC[C@H]2[C@@H]3CCC4=CC(=O)CCC4=C3[C@@H](c3ccc(N(C)C)cc3)C[C@@]21C		20.6 µM (active)
CC1(C)Oc2ccc(C#N)cc2[C@@H](N2CCCC2=O)[C@@H]1O	91.8% (inactive)	
CCOCC(O)COc1ccc(NC(=O)CC[S+](C)C)cc1 (stereo not given)		inactive
CCCCCCCCCCC(O)C1C=CC2C(=O)N(c3ccccc3)C(=O)C2N1Nc1ccc([N+](=O)[O-])cc1 (stereo not given)		11.6 µM (active)
COc1cc(C)c(/C=C/C(C)=C/C=C/C(C)=C/C(=O)O)c(C)c1C		4.68 µM (active)
C[C@@H]1C(=O)O[C@H]2[C@@H](O)C34[C@H]5C[C@@H](C(C)(C)C)C36[C@@H](OC(=O)[C@@H]6O)O[C@@]4(C(=O)O5)[C@@]12O (stereo not given in full)	95% (inactive)	
Cn1cc[nH]c1=S	82.4% (inactive)	
Cn1ncc(Cl)c1-c1cc(C(=O)NC(CN)Cc2ccc(F)c(F)c2)oc1Cl (stereo not given)		4.68 µM (active)
CC[C@@H]1C(=O)O[C@]23C=C[C@@H]4C(C(=O)OC)=CO[C@H](O[C@@H]12)[C@@H]43		5.17 µM (active)
Cn1cc(-c2cnn3c(N)c(Br)c([C@@H]4CCCNC4)nc23)cn1		731 nM (active) and 468 nM (active)
Cn1cnc(-c2nccc3c(=O)[nH]c(OCCCC(F)(F)F)nc23)c1		9.2 µM (active)
COC1=C(OC)C(=O)C(CCCCCCCCCCO)=C(C)C1=O		10.6 µM (active) and 13.2 µM (active)
CCC(=O)O[C@]1(C(=O)SCF)[C@H](C)C[C@H]2[C@@H]3C[C@H](F)C4=CC(=O)C=C[C@]4(C)[C@@]3(F)[C@@H](O)C[C@@]21C		1.18 µM (active)
Cc1cc2c(C(C)C)c(O)c(O)c(C=O)c2c(O)c1-c1c(C)cc2c(C(C)C)c(O)c(O)c(C=O)c2c1O		4.68 µM (active)
Cc1nc2sc(C(=O)NCc3ccncc3)c(N)c2c(C)c1Cl	78.5% (inactive)	
CCOC(=O)c1cccc(CNc2ccc(N(C)C(=O)Nc3ccccc3)cc2)c1		11.6 µM (active)

Compound	viability, % of control	Potency
COc1ccc2c(c1)OC[C@]1(O)c3cc4c(cc3O[C@H]21)OCO4	71.9% (inactive)	
CC1=C(C)C(=O)OC(C(C)(O)C2CCC3C4CC=C5CC(OC6OC(COC7OC(CO)C(O)C(O)C7O)C(O)C(O)C6O)CC(O)C5(C)C4CCC32C)C1 (stereo not given)	78% [at 17.3 µM] (inactive)	
CC(C)=CCC/C(C)=C/CC/C(C)=C/CC[C@]1(C)CCc2cc(O)cc(C)c2O1	59.2% [at 17.3 µM] (inactive)	
Cc1cc(C(=O)N2CCN(c3cccc(Cl)c3)CC2)n(-c2ccccc2)n1		1.46 µM (active)
O=c1cc(N2CCOCC2)oc2c(-c3ccccc3)cccc12		inactive and 9.34 µM (active)
CC(=O)OC1CC(O)(C(C)C)C2C(OC(=O)c3ccc(O)cc3)C=C(C)C(=O)CC12C (stereo not given)		11.2 µM (active)
N#Cc1cnc2cnc(NCc3cccnc3)cc2c1Nc1ccc(F)c(Cl)c1		3.66 µM (active)
CN(C)CCOC(C)(c1ccccc1)c1ccc(Cl)cc1 (stereo not given)		16.4 µM (active)
CC(=O)OC(C)C(C)(O)C(=O)O[C@@H]1CC[C@]2(C)CC(=O)C(=C(C)C)C[C@H]2[C@]1(C)OC(C)=O (stereo not given in full)	92.1% [at 17.3 µM] (inactive)	
OCCNC1CCCc2c1[nH]c1ccc(-c3ccccc3)cc21 (stereo not given)		8.33 µM (active)
O=C(c1ccccc1)c1ccc2n1CCC2C(=O)O (stereo not given)	81.3% (inactive)	
CC(=O)N(CC(O)CO)c1c(I)c(C(=O)NCCO)c(I)c(C(=O)NCC(O)CO)c1I (stereo not given)	74% (inactive)	
CC(O)/C=C/C1(O)C2(C)COC1(C)CC(O)C2 (stereo not given)	74.4% (inactive)	
CC(C)=CCC(O)/C(C)=C/CO[C@@H]1O[C@H](CO)[C@@H](O)[C@H](O)[C@H]1O (stereo not given in full)	91.2% (inactive)	
CC12CCC(OC3OC(CO)C(O)C(OC4OC(CO)C(O)C(O)C4O)C3O)CC1CCC1C2CCC2(C)/C(=C3/COC(=O)C3)CCC12O (stereo not given)	93.1% [at 17.3 µM] (inactive)	
CC(=O)c1ccc(O[C@@H]2O[C@H](CO[C@@H]3OC[C@@H](O)[C@H](O)[C@H]3O)[C@@H](O)[C@H](O)[C@H]2O)cc1	102% [at 17.3 µM] (inactive)	
Fc1ccc(-c2nc(C3CCNCC3)sc2-c2ccnc(NC3CC3)n2)cc1		11.6 µM (active)
O=C1OCc2cc3cccc(O[C@@H]4O[C@H](CO)[C@@H](O)[C@H](O)[C@H]4O)c3c(O)c21	104% (inactive)	
C/C=C(/COC(=O)/C(C)=C/C)C(=O)OC/C=C/c1ccc(OC)cc1		12.8 µM (active)
COC(=O)c1ccc(N2CCN(C)CC2)c(NC(=O)c2cccc(OC)c2)c1	92.4% (inactive)	

Reference: PubChem BioAssay (NCATS)
